Test results taken from PMC5540273 (PLoS ONE, 2017).

Assays:
Conditions in all cases: concentration: 1 μM, replicates: in singlicate; n = 1
IRAK1 = system: IRAK1
IRAK3 = system: IRAK3
IRAK4 = system: IRAK4
ITK = system: ITK
[1] = system: JAK1(JH1domain-catalytic)
[2] = system: JAK1(JH2domain-pseudokinase)
[3] = system: JAK2(JH1domain-catalytic)
[4] = system: JAK3(JH1domain-catalytic)
JNK1 = system: T1, JNK1
T1 construct: gene MAPK8

JNK2 = system: T2, JNK2
T2 construct: gene MAPK9
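Also: KINOMEscan kinase panel screen.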

Compound	%Inh (IRAK1) [%]	%Inh (IRAK3) [%]	%Inh (IRAK4) [%]	%Inh (ITK) [%]	%Inh [1] [%]	%Inh [2] [%]	%Inh [3] [%]	%Inh [4] [%]	%Inh (JNK1) [%]	%Inh (JNK2) [%]
COc1cccc(NC(=O)Nc2ccc(C)c(-c3ccc(C(=O)Nc4ccncc4)cc3)c2)c1 [GSK1398474]	0	7	1	11	20	0	0	0	8	39
Cc1ccc(NC(=O)Nc2ccc(Cl)c(C(F)(F)F)c2)cc1-c1ccc(C(=O)Nc2ccncc2)cc1 [GSK1398470]	0	9	0	18	5	0	0	0	16	14
Cc1ccc(NC(=O)Nc2ccc(Cl)cc2)cc1-c1ccc(C(=O)Nc2ccncc2)cc1 [GSK1398472]	17	4	7	18	6	0	0	0	0	7
COC(=O)C(NC(=O)NC1CCN(c2ccnc(Nc3ccc(F)cc3)n2)C1)c1ccccc1 (centres unmarked) [GSK1379712]	31	6	0	0	17	5	0	0	1	0
CCCCc1nn2ncccc2c1-c1ccnc(NC2CC2)n1 [GW684374]	28	13	12	0	7	0	0	0	63	84
Cc1ccc(-c2nc(Nc3ccncc3)c3ccccc3n2)s1 [GSK189015]	0	19	2	22	16	38	3	0	20	19
O=C(Nc1n[nH]c2nc(-c3cccs3)c(Br)cc12)C1CCCC1 [SB-743341]	0	0	0	10	0	0	0	0	69	44
O=C(Nc1n[nH]c2nc(-c3ccco3)c(Br)cc12)C1CCN(Cc2ccccc2)C1.O=C(O)[C@H](O)[C@@H](O)C(=O)O (centres unmarked) [SB-742034]	0	35	0	13	0	61	23	0	37	0
CNC(=O)c1ccc(C)c(-n2c(C)cc(OCc3ccc(F)cc3F)c(Br)c2=O)c1	0	0	0	0	0	0	0	0	0	100
Cc1ccccc1-c1cc(-c2c[nH]nc2-c2ccccn2)ccn1 [GW680061]	28	2	4	12	4	0	12	0	38	30
CC(C)c1cc(-c2ccc3c(N)n[nH]c3c2)nc(N)n1 [GSK2250882]	31	4	0	11	0	8	0	0	21	30
COc1ccc(CSc2nnc(-c3ccc4c(c3)CCO4)o2)cc1	0	0	0	8	18	0	0	0	0	0
Cc1ccc(NC(=O)Nc2ccccc2)cc1-c1ccc(C(=O)Nc2ccncc2)cc1 [GSK1398471]	0	0	0	8	31	0	0	0	11	29
COc1ccc(-c2coc3ccc(-c4nnc(C)o4)cc23)cc1	0	0	9	0	15	0	3	0	0	0
O=C(Nc1n[nH]c2nc(-c3cccs3)c(Br)cc12)C1CC1 [SB-735297]	0	0	0	0	13	21	20	0	40	15
Nc1ncnc2occ(-c3ccc4c(c3)CCN4C(=O)Cc3cc(F)ccc3F)c12 [GSK2645446]	0	0	0	0	0	0	0	0	0	0
COC(=O)c1cccc(NC(=O)NC2CCN(c3ccnc(Nc4ccc(F)cc4)n3)C2)c1 (centres unmarked) [GSK1379725]	0	0	14	8	4	0	0	0	17	28
Nc1nccc(-c2c(-c3ccc(F)cc3)ncn2C2CCN(Cc3ccccc3)CC2)n1 [SB-219980]	0	0	0	7	0	0	0	0	62	95.2
COc1ccc(Nc2nccc(-c3ccc(NC(=O)c4cc5cc(F)ccc5[nH]4)cc3)n2)cc1 [GSK1229496]	10	0	0	0	0	0	18	0	4	9
Cc1nccc(-c2c(-c3ccc(F)cc3)ncn2CCCN2CCOCC2)n1.Cl [SB-282975]	39	0	30	24	0	17	37	9	13	40
Cc1ccc(NC(=O)Nc2ccccc2F)cc1-c1ccc(C(=O)Nc2ccncc2)cc1 [GSK1398477]	0	31	1	19	12	0	12	0	28	27
CSc1ccc(-c2nc3n(c2-c2ccncc2)CCC3)cc1 [SKF-105561]	21	0	6	12	8	15	4	0	31	49
CCn1c(-c2c(N)noc2C)nc2cnccc21 [SB-737856]	15	29	34	16	8	0	11	0	15	23

Compound	%Inh (IRAK1) [%]	%Inh (IRAK3) [%]	%Inh (IRAK4) [%]	%Inh (ITK) [%]	%Inh [1] [%]	%Inh [2] [%]	%Inh [3] [%]	%Inh [4] [%]	%Inh (JNK1) [%]	%Inh (JNK2) [%]
O=C1NC(=O)C(c2ccc(Cl)cc2)=C1Nc1cccc(Cl)c1 [SB-317651]	0	0	0	5	26	0	11	0	61	56
Cc1cnc(N)c(/C=C/c2cncc(C(=O)NCCc3ccc(Cl)cc3Cl)c2)c1.Cl [GSK190937]	16	0	0	0	0	0	0	0	0	18
COc1cccc(CNC(=O)NC2CCN(c3ccnc(Nc4ccc(F)cc4)n3)C2)c1 (centres unmarked) [GSK1379723]	23	5	17	9	5	0	6	0	32	3
Fc1ccc(-c2nc[nH]c2-c2ccncc2)cc1 [SB-217360]	0	0	0	5	0	28	27	0	79	95.6
O=c1cc(N2CCOCC2)nc2n(Cc3cccc(Cl)c3Cl)c3ccccc3n12 [GSK2299009]	12	15	4	13	24	0	0	0	7	32
CCn1c(-c2ccccc2)nc2cnccc21 [SB-733416]	45	4	38	1	0	0	30	0	21	3
Cn1cnc2c(N)ncnc21 [SKF-97623]	0	0	0	7	19	0	0	6	1	0
COc1ccc(Nc2nccc(N3CCC(NC(=O)c4cc5ccccc5s4)C3)n2)cc1 (centres unmarked) [GSK1379738]	37	15	19	8	15	0	100	0	22	10
COc1ccc(CSc2nnc(-c3ccc4ncsc4c3)o2)cc1C(F)(F)F	0	0	9	0	25	0	0	0	0	0
COc1ccc(Nc2nccc(NCCNC(=O)Nc3cc(C)ccc3C)n2)cc1 [GSK1379899]	0	8	3	10	0	0	16	0	20	0
CC(=O)c1cccc(NC(=O)NC2CCN(c3ccnc(Nc4ccc(F)cc4)n3)C2)c1 (centres unmarked) [GSK1379710]	27	11	7	8	21	9	25	0	16	13
O=C1NC(=O)C(c2ccc(Cl)cc2)=C1Nc1ccc(O)cc1 [SB-340867]	0	0	0	0	0	0	14	0	3	0
c1ccc(-c2ccnc3[nH]ccc23)cc1 [SB-693578]	64	0	43	18	1	2	69	76	32	0
COC(=O)c1cccc(NC(=O)NC2CCN(c3ccnc(Nc4ccc(OC)cc4)n3)C2)c1 (centres unmarked) [GSK1379746]	35	0	23	13	14	0	2	0	37	0
CS(=O)(=O)Cc1ccc(Nc2nccc(-c3c(-c4cccc(NC(=O)C5CCCCC5)c4)nn4ncccc34)n2)cc1 [GSK350559]	24	3	25	6	0	0	16	43	43	49
Cc1c(Cn2c(C)c(C)n3c(=O)cc(N4CCOCC4)nc23)cccc1C(F)(F)F [GSK2328680]	0	0	0	15	0	0	0	0	50	0
COc1ccc(CSc2nnc(-c3ccc4nccn4c3)o2)cc1C(F)(F)F	44	30	38	20	0	0	13	1	0	0
CNc1cc(-c2ccc3c(N)n[nH]c3c2)nc(N)n1 [GSK2224810]	0	0	0	3	12	35	4	0	0	6
Cc1c(Cn2c3ccccc3n3c(=O)cc(N4CCOCC4)nc23)cccc1C(F)(F)F [GSK2306394]	0	14	11	11	13	0	35	0	21	5
COc1cc2ncnc(Nc3cccc(Br)c3)c2cc1OC.Cl [GI230329]	36	21	1	0	3	0	6	0	18	56
CC(C)c1ccc(O)cc1Nc1ccnc2ccc(C(F)(F)F)cc12 [GW482059]	0	19	0	0	1	0	35	0	3	0
COc1cccc(C2=C(Nc3cc(Cl)c(O)c(Cl)c3)C(=O)NC2=O)c1 [SB-390767]	43	0	47	18	12	0	40	93.7	27	20
Cc1ccc(NC(=O)c2ccc(Cl)cc2)cc1-c1ccc(C(=O)Nc2ccncc2)cc1 [GSK1398467]	30	3	14	8	0	0	0	0	19	15

Compound	%Inh (IRAK1) [%]	%Inh (IRAK3) [%]	%Inh (IRAK4) [%]	%Inh (ITK) [%]	%Inh [1] [%]	%Inh [2] [%]	%Inh [3] [%]	%Inh [4] [%]	%Inh (JNK1) [%]	%Inh (JNK2) [%]
CS(=O)(=O)CCNCc1nc(-c2ccc3ncnc(Nc4ccc(OCc5ccccc5)c(Cl)c4)c3c2)cs1.Cl [GW582764]	28	0	13	44	2	0	10	0	15	0
CC[C@@H]1CO[C@H](C(=O)Nc2ccccc2)CN1c1cc(-c2ccc3c(N)n[nH]c3c2)nc(NC)n1 [GSK2376236]	0	5	0	3	11	0	0	0	0	17
COc1ccc(Nc2nccc(N3CCC(NC(=O)C(C)c4ccc(Cl)cc4)C3)n2)cc1 (centres unmarked) [GSK1379735]	1	10	3	14	10	0	24	0	12	0
Fc1ccc(-c2nc3n(c2-c2ccncc2)CCS3)cc1 [GI98581]	3	4	0	5	10	0	0	0	73	96.2
Cn1cncc1-c1cc2c(Nc3ccc(OCc4ccccc4)cc3)ncnc2cn1 [GW281179]	30	1	17	12	14	0	4	0	13	1
Cc1ccccc1Cn1ccn2c(=O)cc(N3CCOCC3)nc12 [GSK2269905]	0	0	13	20	0	0	0	0	21	20
Cc1cccc2c(-c3ccncn3)c(-c3ccc(F)cc3)nn12 [GW515532]	0	8	3	7	5	6	36	0	33	74
NS(=O)(=O)c1cccc(N/C=C2\C(=O)Nc3ccc(S(=O)(=O)Cc4c(Cl)cccc4Cl)cc32)c1 [GSK398099]	32	5	19	12	11	0	3	0	5	21
Nc1cccc(-c2ccc3c(N)n[nH]c3c2)n1 [GSK2192730]	0	17	4	0	14	65	100	0	0	2
CC(=O)c1c(C)c2cnc(Nc3ccc(N4CCNCC4)cn3)nc2n(C2CCCC2)c1=O	0	0	0	0	0	11	0	0	11	0
CC(=O)c1c(C)c2cnc(Nc3ccn(C)n3)nc2n(C2CCCC2)c1=O	11	0	11	0	0	0	0	9	8	18
O=C(Nc1n[nH]c2cc(-c3ccsc3)ccc12)C1CC1 [SB-732932]	3	22	9	0	0	4	8	0	36	25
CNc1nc(-c2ccc3c(N)n[nH]c3c2)cc(N2C[C@@H](C(=O)NC3CCCCC3)OC[C@H]2C)n1 [GSK2375584]	21	0	0	10	11	0	0	0	3	0
CCc1ccc(-c2ccc3c(c2)-c2n[nH]cc2S(=O)(=O)N3C)cc1	0	0	0	0	18	14	3	0	1	0
CS(=O)(=O)CCNCc1nc(-c2ccc3ncnc(Nc4ccc5c(cnn5Cc5ccccc5)c4)c3c2)cs1.Cl.Cl [GW569716]	37	0	19	17	0	0	0	0	12	2
COC(=O)C(Cc1ccccc1)NC(=O)NC1CCN(c2ccnc(Nc3ccc(F)cc3)n2)C1 (centres unmarked) [GSK1379714]	33	0	3	4	16	0	59	0	17	1
Cl.Cl.Cl.N#Cc1ccc(CCNc2nccc(-c3cccc(CN4CCNCC4)c3)n2)cc1 [GSK2137462]	0	0	0	7	3	6	0	0	32	0
Cn1cncc1C(=O)NC1CCN(c2ccnc(Nc3ccc(F)cc3)n2)C1 (centres unmarked) [GSK1379717]	41	0	26	1	17	0	100	0	29	3
FC(F)(F)c1ccccc1-c1cc(-c2c[nH]nc2-c2ccccn2)ccn1 [GW679396]	0	0	0	8	5	0	0	0	30	32
CNc1nc(-c2ccc3c(N)n[nH]c3c2)cc(N2C[C@@H](C(=O)Nc3ccccc3)CC[C@H]2C)n1 [GSK2298859]	0	0	8	12	0	0	0	0	2	15
COc1ccc2cc(-c3nc(-c4ccccc4C(C)C)[nH]c3-c3ccncc3)ccc2c1 [SB-660566]	23	0	42	8	11	0	100	0	23	44
Fc1ccc(-c2nn3cccc(F)c3c2-c2ccncc2)cc1 [GW475620]	9	2	0	0	10	30	17	0	61	93.5
